Source: PubChem
Compounds with a hit are over-represented: about 4% of the library has one in this group of screens.
Peg3 prom inh – Peg3 promoter activity inhibition; HeLa PEG-Prom luciferase reporter, luminescence, overnight; inhibition, % at 20 µM; 360,000 tested, 1.7% active;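 active means inhibition of at least 50% at 20 µM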
CF NFkB inh – blocks PAF-induced NF-kB reporter in cystic fibrosis cells. KKLEB NF-kB-GFP reporter, GFP fluorescence overnight. inhibition, % at 5 µM. 360,000 tested, 0.86% active;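 active means at least 50% inhibition at 5 µM, scaled per plate between neutral and stimulator controls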;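 further: PAF is a Pseudomonas aeruginosa culture filtrate used as stimulus; plate controls were PAF-stimulated DMSO wells for no effect and unstimulated DMSO wells for full effect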
KKLEB cytotox – CF airway cell cytotoxicity counter-screen; 360,000 tested, 0.36% active; KKLEB CF airway cells viability, ATPlite luminescence, overnight; stronger effect = lower value; cells stimulated with P. aeruginosa culture filtrate; AID 602141; activity change (cytotoxicity), % at 5 µM;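 active means corrected activity change at or below -50% at 5 µM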
TROY NFkB inh – inhibitors of TROY-dependent NF-kB signaling; AID 1347056; Q293 LMP1-TROYcd NF-kB luciferase reporter, 4 h; inhibition, % at 10 µM; 360,000 tested, 0.98% active;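 active means compounds whose plate-normalised and pattern-corrected inhibition of the luciferase reporter signal at the single screening dose is 50% or more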
TWEAK Fn14 block – blocks TWEAK-Fn14 interaction in a reporter cell assay; TWEAK-stimulated Fn14 reporter cells, luciferase luminescence, 8 h; inhibition, % at 10 µM; 360,000 tested, 2% active; in the data active means inhibition above about 50%
HIF-2a block – HIF-2a inhibition | AID 624352 | inhibition, % at 18.8 µM | 360,000 tested, 0.72% active | 786-0 RCC cells HIF-2a reporter, luciferase luminescence, overnight;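 active means inhibition of the luminescence signal of 40% or more relative to plate controls, in a single-dose primary screen at 18.75 µM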
* hit, by the source's call; / = not tested or not shown.

SMILES	Peg3 prom inh	CF NFkB inh	KKLEB cytotox	TROY NFkB inh	TWEAK Fn14 block	HIF-2a block
O=C(/C=C/Nc1ccc(F)cc1Br)c1ccccc1	39.1	3.6	-71.5*	76.5*	90.3*	52.1*
CCCCC1C(=O)CC[C@H]2[C@@H]1CC(=O)[C@@H]2C/C=C\CCCC(=O)O (stereo not given in full)	-9.9	19.6	-100.5*	-2.1	17.7	3.6
CCCc1cc(N2CCOCC2)n2ncc(-c3ccccc3)c2n1	-98.0	1.3	5.2	51.5*	57.7*	-109.8
COc1ccc2oc(C(=O)N3CCc4ccccc43)c(C)c2c1	-145.7	-26.2	-54.8*	63.1*	73.0*	-72.4
Fc1ccc2[nH]c3c(NCc4ccccc4)ncnc3c2c1	20.8	-4.5	-5.9	52.1*	44.4	26.0
COc1ccccc1-c1cc(C(F)(F)F)nc(S(=O)(=O)CCCC(=O)Nc2cccnc2Cl)n1	110.6*	72.5*	-54.8*	62.4*	81.9*	34.1
Cc1onc(-c2ccccc2)c1C(=O)OCC(=O)Nc1ccc2c(c1)OCO2	-1.6	2.0	14.6	-3.9	4.3	16.4
Brc1ccc2nc(-c3c[nH]c4ccccc34)cn2c1	-378.0	-31.9	-2.9	-39.0	-10.4	-340.7
OC[C@@H]1CN(Cc2cccc(C(F)(F)F)c2)C[C@H](n2cnc3c(NCc4ccco4)ncnc32)O1	9.9	-10.0	-1.0	8.8	10.0	6.6
COc1ccc(C(=O)/C=C/c2ccc(OC)c(CN3CCOCC3)c2)cc1	28.0	16.6	-11.6	-16.6	13.6	10.0
O=C(COc1ccccc1/C=C1\SC(=S)NC1=O)Nc1ccc(F)cc1	20.6	51.9*	2.3	48.9	15.7	-30.5
OC(CNC1CCCC1)COc1ccc(-c2ccccc2)cc1 (stereo not given)	-4.5	25.1	-4.9	-24.9	-12.9	-25.3
COC(=O)[C@@]1(C(C)C)N=C(c2cc(OC)c(OC)c(OC)c2)[C@]2(O1)C(=O)N(C)c1ccc(Cl)cc12	/	/	/	11.2	14.3	11.1
CCN(CC)C(=O)c1ccc2nc([C@H]3C[C@H](O)[C@@H](CO)O3)[nH]c2c1	12.6	3.7	6.0	0.9	5.3	3.5
C[C@@H]1CN([C@@H](C)CO)C(=O)c2cc(Br)cnc2O[C@H]1CN(C)Cc1ccccc1C(=O)O	-6.2	3.2	-8.8	-7.1	2.0	3.5
O=C(O)c1ccccc1Nc1ccc([N+](=O)[O-])c2nonc12	18.1	-1.7	8.1	-26.3	6.9	26.2
N/C(=N\OC(=O)COc1ccc(Cl)cc1Cl)c1ccccn1	-115.0	-23.9	-8.4	25.6	55.7*	-107.2
CCCOc1ccccc1/C=C1/C(=O)ON=C1C	22.8	-22.6	3.1	-14.2	1.8	22.3
COc1ccccc1C1=NNC(=Nc2cccc(S(=O)(=O)N(C)C)c2)SC1	7.3	-21.2	-2.2	16.4	50.5*	3.3
CCOc1ccccc1C(=O)Nc1c[nH]c(=O)[nH]c1=O	25.1	13.0	-3.3	-0.3	-2.3	-2.9
CCOCCCn1c(SCC(=O)Nc2cccc(S(=O)(=O)NC3=NCCCCC3)c2)nc2ccccc2c1=O	28.6	-17.1	13.0	13.9	5.2	12.3
CC1=NOC(=O)/C1=C\c1ccc(-c2cccc(Cl)c2)o1	105.3*	93.0*	-33.3	56.6*	66.8*	83.2*
O=C(N/N=C/c1cn(Cc2ccccc2)c2ccccc12)c1cccnc1	17.5	3.6	-9.0	7.0	53.6*	-17.4
Cc1ccccc1C(=O)N1CCC2CC1c1cc(Cl)ccc12 (stereo not given)	16.7	9.1	-19.2	81.1*	3.6	0.3
Cc1cccn2cc(-c3ccc(Cl)cc3)nc12	-83.2	-35.4	1.2	9.1	53.0*	-146.9
SMILES	Peg3 prom inh	CF NFkB inh	KKLEB cytotox	TROY NFkB inh	TWEAK Fn14 block	HIF-2a block
COc1cc(OC)c2c(-c3ccccc3)cc(=O)oc2c1C(CCN1CCCC(C)C1)c1ccc2c(c1)OCO2 (stereo not given)	35.3	7.5	-3.8	7.3	-29.9	13.5
O=C(Nc1ccc(NC(=O)c2ccco2)nc1)c1ccccn1	-3.3	1.0	4.0	-40.1	51.9*	-42.0
Oc1cccc2ccc(/C=C/c3ccccc3Br)nc12	-160.6	-5.5	-13.5	54.7*	55.7*	-276.4
O=C(Nc1ccc(NC(=O)c2ccco2)nc1)c1ccco1	-29.3	-10.0	8.9	12.5	73.6*	-36.1
CN(C)CCNC(=O)c1ccc(-c2cnn(C)c2)c2ccoc12	-1.8	-3.7	7.3	-11.3	14.1	8.7
CC1CN(S(=O)(=O)c2ccc(CN3C(=O)c4cccnc4C3=O)cc2)c2ccccc2O1 (stereo not given)	4.9	22.1	11.7	25.5	-10.2	18.0
CC1CCCN(S(=O)(=O)c2cccc(C(=O)NCCCN3CCCC3=O)c2)C1 (stereo not given)	3.7	-10.9	9.5	-2.5	-9.9	4.2
O=C(OCC(=O)N1CCN(C(=O)c2ccco2)CC1)c1cncc(Br)c1	1.8	-13.9	12.1	2.3	12.7	12.8
CCC(C)(NC(=O)c1ccc2c(c1)OCO2)C(=O)NC1CCCCC1 (stereo not given)	20.9	-7.3	1.1	6.9	51.1*	11.3
Cc1ccccc1-n1ncc2c([N+](=O)[O-])cc([N+](=O)[O-])cc21	-142.0	6.3	-17.9	51.4*	1.7	-90.7
Cc1ccc(S(=O)(=O)Cc2cc(F)c([N+](=O)[O-])cc2[N+](=O)[O-])cc1	116.7*	-1.7	3.7	-17.7	12.9	14.6
COc1ccc(N2CCN(C(=O)COC(=O)c3cccc(S(=O)(=O)Nc4cccc(C)c4)c3)CC2)cc1	1.5	-12.5	8.8	27.1	35.3	20.7
Cc1ccsc1/C=C1\CCc2ccccc2C1=O	-114.1	-23.7	-47.8	34.9	81.7*	-148.0
O=C(NC(Nc1nc2ccc([N+](=O)[O-])cc2s1)(C(F)(F)F)C(F)(F)F)c1ccccc1Cl	65.2*	45.0	-53.0*	65.6*	90.2*	15.2
COc1ccc(-c2cc(C(F)(F)F)nc(S(=O)(=O)CCCC(=O)Nc3cc(C)on3)n2)cc1OC	110.9*	102.3*	-74.8*	52.4*	96.3*	-54.7
COc1cc(-c2coc3c(C(=O)NCc4ccc(OC)c(OC)c4)cccc23)ccc1O	51.2*	4.4	-32.0	66.5*	95.3*	-159.5
CN(C)CCC(=O)N1C/C(=C/c2ccccc2)C(=O)/C(=C\c2ccccc2)C1	109.1*	94.8*	-70.7*	58.6*	103.4*	92.0*
O=C(NCC1CCCO1)c1[nH]c(C(F)(F)F)nc1-c1ccccc1 (stereo not given)	-0.2	-30.6	0.0	-1.7	6.8	11.4
